# Measurements published in PubChem BioAssay.
# Unmarked numbers belong to inactive results. No rule for the calls is given here.
# Biological target: Pantothenate synthetase (Mycobacterium tuberculosis (strain ATCC 25618 / H37Rv)) (UniProt P9WIL5)
# Assay: Recombinant Mtb pantothenate synthetase (PanC) inhibitors, coupled enzyme, confirmatory (AID 375);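 also: 0% = full reaction with vehicle and 100% = no enzyme background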
# Details: coupled enzyme assay; at 10 µM, stronger effect = higher value
# Chain of Pantothenate synthetase (Mycobacterium tuberculosis (strain ATCC 25618 / H37Rv)) (P9WIL5 whole entry, looked up): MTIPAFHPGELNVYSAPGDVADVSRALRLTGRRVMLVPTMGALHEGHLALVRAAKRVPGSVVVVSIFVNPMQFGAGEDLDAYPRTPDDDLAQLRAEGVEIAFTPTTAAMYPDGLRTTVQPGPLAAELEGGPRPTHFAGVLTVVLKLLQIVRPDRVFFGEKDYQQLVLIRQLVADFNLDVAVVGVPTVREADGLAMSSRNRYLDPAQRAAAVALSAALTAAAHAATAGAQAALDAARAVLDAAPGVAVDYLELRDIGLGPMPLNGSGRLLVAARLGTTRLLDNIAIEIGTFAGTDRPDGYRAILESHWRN
row,SMILES,inhibition [%]
1,CCOCC(=O)Nc1ccc(S(=O)(=O)N2CCOCC2)cc1,0
2,CC(C)C(C(=O)Nc1ccc2c(c1)OCCO2)N1C(=O)c2ccccc2C1=O (stereo not drawn),0
3,COc1ccc(N2CCN(CCCNC(=O)C3(S(=O)(=O)c4ccc(Cl)cc4)CC3)CC2)cc1,0
4,CCOc1ccc(NC(=O)c2ccc3c(c2)N(Cc2ccc(F)cc2)C(=O)CS3=O)cc1 (stereo not drawn),10
5,Oc1cc(NCc2cccnc2)ccc1-c1nc2ccccc2o1,0
6,CCOC(=O)C1CCCN(c2c(NCc3ccco3)c(=O)c2=O)C1 (stereo not drawn),0
7,O=C(Nc1ccc2c(c1)OCO2)c1nn(-c2ccccc2)c(=O)c2ccccc12,3
8,COCc1nnc(NC(=O)CCCOc2ccccc2)s1,0
9,CC(=O)Nc1cccc(NC(=O)c2ccco2)c1,0
10,CCOC(=O)CSc1nnc2n1C(C)(C)Cc1ccccc1-2,3
11,O=C(c1ccco1)N(Cc1cc2ccccc2[nH]c1=O)C1CCCCC1,0
12,O=C(c1ncn[nH]1)N1CCN(c2nc(-c3ccccc3)cs2)CC1,5
13,CC(=O)Nc1ccc(S(=O)(=O)Nc2nc3n(n2)C(c2ccccc2)CC(=O)N3)cc1 (stereo not drawn),0
14,O=S1(=O)C=C(Sc2nc3ccccc3s2)c2ccccc21,0
15,CCn1c(Cc2ccccc2)nnc1SCC(=O)Nc1nc2ccccc2s1,2
16,CC1=C(C(=O)OCc2ccccc2)C(c2ccc(C)o2)C2=C(CCCC2=O)N1 (stereo not drawn),4
17,CCN(CC)S(=O)(=O)c1ccc(Br)c(OC)c1,0
18,NC(=O)c1nsnc1-c1ccccc1O,2
19,Nc1cc(-c2ccc(Br)cc2)nn1S(=O)(=O)c1ccccc1,2
20,CCCCOC(=O)Cn1c(=N)n(CCN2CCOCC2)c2ccccc21,0
21,CCOC(=O)c1cc(C)sc1N1C(=O)C2C3C=CC(C3)C2C1=O (stereo not drawn),0
22,COc1ccc(-n2nc3cc(C)c(N)c(Br)c3n2)cc1,0
23,COc1ccc(CCNS(=O)(=O)c2ccc3c(c2)CCN3C(=O)CCC(=O)O)cc1OC,0
